PREPL inhibitor – human PREPL enzyme inhibition | Q4J6C6 | recombinant PREPL, fluorescence polarization activity-based probe | inhibition, % at 5.96 µM | 0.68% of 320,000 active; in the data active = inhibition above about 43%;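 note: 0% = enzyme with DMSO and 100% = wells lacking enzyme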
LYPLA1 counter – LYPLA1 (human) inhibition in PME1 counter-screen; O75608; recombinant LYPLA1, FP-Rh probe fluorescence polarization; inhibition, % at 5.9 µM; 0.16% of 320,000 active; AID 2174;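 active = inhibition above the mean of all tested compounds plus 3 SD, set per campaign, cut at about 14% in these data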;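 note: inhibitors block serine hydrolase probe labeling of LYPLA1 so polarization falls; 0% = enzyme with DMSO and 100% = wells lacking LYPLA1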
Fam108B inh – Fam108B inhibition, counter-screen for RBBP9 inhibitors; recombinant Fam108B, FP-Rh probe fluorescence polarization; 0.33% of 300,000 active; AID 1947; inhibition, % at 9.51 µM;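 active = inhibition above the screen mean inhibition plus 3 SD, computed separately per campaign, cut at about 18% in these data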;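 note: inhibitors lower polarization as less probe binds the enzyme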
PME-1 inh – PME-1 (human) inhibition | Q9Y570 | recombinant PME-1, FP-Rh probe fluorescence polarization | inhibition, % at 5.9 µM | 0.53% of 320,000 active;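 active = inhibition above the campaign mean of all compounds plus 3 SD, cut at about 26% in these data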;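 note: competitive labeling of PME-1 active site by serine hydrolase directed probe; 0% = PME-1 with DMSO and 100% = wells lacking PME-1 enzyme; inhibitors block probe labeling so polarization falls and inhibition rises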
LYPLA2 counter – blocks human lysophospholipase 2, a PME1 counter-screen; inhibition, % at 5.9 µM; recombinant LYPLA2, FP-Rh probe fluorescence polarization; 0.38% of 320,000 active; O95372;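 active = inhibition above the screen-wide mean plus 3 SD, limit set per campaign, cut at about 26% in these data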;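 note: 0% = LYPLA2 with DMSO and 100% = wells lacking LYPLA2 enzyme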
Target sequence (O95372 whole entry, looked up): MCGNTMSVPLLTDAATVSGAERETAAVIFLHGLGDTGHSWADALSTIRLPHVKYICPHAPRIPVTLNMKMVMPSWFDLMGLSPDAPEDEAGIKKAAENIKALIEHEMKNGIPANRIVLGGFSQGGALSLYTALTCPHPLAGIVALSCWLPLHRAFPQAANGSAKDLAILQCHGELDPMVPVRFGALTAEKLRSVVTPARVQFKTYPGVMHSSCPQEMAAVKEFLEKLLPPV
Starred values were filed as active, the others as inactive; x = no result shown. Sampled rows, rich in hits. Any-hit rate of the full collection: about 1.3%.

SMILES	PREPL inhibitor	LYPLA1 counter	Fam108B inh	PME-1 inh	LYPLA2 counter
COc1cc(NC(=O)c2ccc3c(c2)OCO3)c2ncccc2c1	3	0	-1	-3	-1
O=C(Nc1ccc(N2CCOCC2)cc1)c1ccc2nc(-c3ccco3)c(-c3ccco3)nc2c1	13	-5	-6	-1	-3
O=C1CC(c2ccccc2)c2cc(O)ccc2O1 (centres undefined)	8	3	1	-1	1
Cc1ccc(NC(=O)COC(=O)c2cccc3c2C(=O)c2ccccc2C3=O)c(C)c1	26	-2	5	85*	-1
COCCn1c(C)cc(C(=O)COC(=O)c2ccc(Cl)c(S(N)(=O)=O)c2)c1C	-5	3	25*	-4	1
COc1cc(-c2nnc(SCC(=O)NC3CCCC3)n2C)cc(OC)c1O	-2	-1	2	5	-5
CC(=O)Nc1c2c3c(cccc3n(C)c1=O)C(=O)c1ccccc1-2	12	4	3	2	3
Cc1ccc(NC(=O)CN(C)CC(=O)Nc2ccc(N3CCOCC3)cc2)c(C)c1	54*	-2	2	-6	-1
CCC(C)CCN1C(N(C)C)=NC[C@@H]1Cc1ccccc1 (some centres undefined)	-2	1	0	-1	-2
COc1ccc(-n2nc(C(=O)NCC(=O)N3CCOCC3)c3ccccc3c2=O)cc1OC	3	6	-5	1	6
CC(C)=C1SC(N2CCN(c3cccc(C(F)(F)F)c3)CC2)=NC1=O	13	-5	-2	4	4
CCCSc1ccc([C@@H]2[C@H]3C(=O)N(CC)C(=O)[C@H]3[C@]3(C(=O)OC)CCCCN23)cc1	-6	1	8	0	2
COc1ccc(OC)c(S(=O)(=O)Nc2cc3c(cc2N2CCCC2)n(C)c(=O)c(=O)n3C)c1	33	0	4	3	-1
Cc1cc(C)c(NC(=O)COC(=O)c2cccc3c2C(=O)c2ccccc2C3=O)c(C)c1	26	-5	10	46*	2
Cc1ccc(C(=O)Nc2ccccc2N2CCCC2)cc1	2	-1	2	-4	0
CN(C)c1ccc(C(CNS(=O)(=O)c2ccc(F)cc2)c2c[nH]c3ccccc23)cc1 (centres undefined)	10	-4	0	-5	6
COc1cccc(/C=N/Nc2nc3ccccc3n3cnnc23)c1O	41	-3	11	29*	-3
O=C(c1cccc(S(=O)(=O)Nc2ccc(Br)cc2)c1)N1CCCC1	-2	-2	-1	3	-1
CCCC(=O)NC(c1ccccc1Cl)c1c(O)ccc2ccccc12 (centres undefined)	2	0	0	61*	-6
CC1(C)Cc2c(c(N3CCCC3)nc3sc4c(N5CCN(CCO)CC5)ncnc4c23)CO1	48*	-1	-3	2	-5
COc1ccc(C(=O)NNC(=S)NC(=O)c2cccc([N+](=O)[O-])c2)cc1	7	0	-1	2	-5
CC(=O)c1ccc(N2CCN(C(=S)Nc3ccc(Oc4ccccc4)cc3)CC2)cc1	10	5	-3	2	32*
CCCN(CC(=O)Nc1ccccc1C)C(=O)COC(=O)CSc1ccc([N+](=O)[O-])cc1	12	-2	1	28*	2
CCOc1cc(/C=C2/C(=O)N(c3ccccc3)N=C2C)ccc1OC(=O)c1ccco1	46*	-4	3	2	-9
CCCn1c(NC(=O)c2ccc([N+](=O)[O-])o2)nc2ccccc21	32	0	2	7	1
SMILES	PREPL inhibitor	LYPLA1 counter	Fam108B inh	PME-1 inh	LYPLA2 counter
CCNC(=O)NC(=O)C(C)OC(=O)Cc1coc2cc3c(cc12)CCC3 (centres undefined)	11	6	2	-3	3
CN1/C(=C/C=C(C#N)C#N)C(C)(C)c2ccccc21	-6	7	-57	51*	5
Cc1ccc2c(-c3csc(N)n3)c[nH]c2c1	28	-14	14	51*	-5
Cc1cccc(NC(=O)C2CCN(C(=O)c3ccccc3C)CC2)n1	12	3	x	4	5
Cc1ccccc1NC(=O)c1ccc2c(O)c(S(=O)(=O)c3ccccc3)c(=O)[nH]c2c1	-3	4	1	4	-3
CC(=O)c1sc2nc(-c3cccs3)ccc2c1N	0	-5	-5	-12	-13
O=C(NCCCn1ccnc1)c1ccc(COc2ccccc2)o1	13	2	-4	-7	-2
CCC1Sc2ccc(S(=O)(=O)CCC(=O)Nc3ccc(OC(F)(F)F)cc3)cc2NC1=O (centres undefined)	-13	-6	-7	26*	-2

Screens (PubChem)
